# Results published in PubChem BioAssay AID2502 (National Center for Advancing Translational Sciences (NCATS), 2010).
# Values joined by “and” are separate entries in the source; they are usually repeats but may differ in a detail not shown here. Equal values may be shown once. Inconclusive results are not listed. Values without a mark were called inactive. The call rests on the fitted dose curve; in most records, active means well fitted curve in the direction sought with a large enough effect; inconclusive means small, poorly fitted or top-dose-only effect, or another doubt; inactive means no such curve, though single readings can be large or run the other way.
# Assay: Confirmatory Assay for Inhibitors of Human Galactokinase (GALK): Phenol-HRP redox assay counterscreen for probe SAR
# Conditions: Phenol red-HRP H2O2 redox cycling, absorbance 600 nm
# Excerpt: NIH Molecular Libraries Probe Production Centers Network [MLPCN] NIH Chemical Genomics Center [NCGC] MLPCN Grant: R03 MH085689-01 Assay Submitter (PI): Kent Lai (University of Utah School of Medicine, 50 N Mario Capecchi Drive, Salt Lake City, UT 84132) NCGC Assay Overview: One mM dithiothreitol (DTT) was used as a reducing agent to maintain the galactokinase (GALK) enzyme in its active form in the GALK qHTS screen (AID: 1868). However, it has been shown that in the presence of DTT a number of compounds also undergo redox recyling, generating a significant amount of H2O2 that can oxidize crucial cysteine residues in the enzyme, leading to and a false-positive result. To evaluate and flag redox recycling compounds for compounds re-acquired from the qHTS screen, an endpoint colorimetric assay developed by Johnston et al. was adopted and optimized for a 1536-well plate format. In brief, the assay detects the presence of H2O2 by following the change in absorbance at 600 nm due to oxidation of phenol red (Sigma, cat# 114537) catalyzed by horseradish peroxidase (HRP; Invitrogen). A stop reagent, 1N NaOH was added prior to reading the absorbance. DMSO and different concentrations of hydrogen peroxide (Sigma, cat# 216763) in the GALK buffer were used as negative and positive controls respectively.
# NCGC Assay Protocol Summary: Two uL/well of GALK buffer (20mM HEPES pH8.0, 5 mM MgCl2, 60 mM NaCl, 1 mM DTT, 0.01% BSA final concentration) was dispensed into a 1536-well assay plates (Greiner, black clear bottom plates) with Aurora Discovery BioRAPTR Flying Reagent Dispenser (FRD; Beckton-Dickenson). Compound and control solutions (23 nL each) were transferred to the assay plate in their respective wells using Kalypsys pin tool equipped with a 1536-pin tool head and incubated at room temperature for 30 min. Presence of H2O2 produced by redox cycling compounds was detected by adding 2 uL/well phenol red - HRP detection reagent ([…] phenol red in 1x Hanks Balanced Salt Solution, 25 U/mL HRP final concentrations). After 15 min of room temperature incubation, the reaction was stopped by adding 2 uL/well 1N NaOH and incubated for an additional 1 hr at room temperature. The absorbance at 600 nm was measured using the ViewLux plate reader (Perkin Elmer, Waltham, MA) with 6000 light energy, 2 sec exposure, and 2x binning instrument settings.
row,SMILES,max response
1,O=C1CCCC2=C1C1(CCCC1)N=C(Nc1nc3ccccc3n1Cc1ccccc1)N2,-7.8%
2,O=C1CC(c2ccccc2)CC2=C1C1(CCCCC1)N=C(Nc1nc3ccccc3o1)N2 (stereo unspecified),-19.3%
3,CC1(C)CC(=O)C2=C(C1)NC(Nc1nc3ccccc3o1)=NC21CCCC1,-0.364%
4,O=C1CCCC2=C1C1(CCCC1)N=C(Nc1nc3cc(-c4ccccc4)ccc3o1)N2,-17.5%
5,O=C1CC(c2ccccc2)CC2=C1C1(CCCC1)N=C(Nc1nc3ccccc3o1)N2 (stereo unspecified),-23.7%
6,O=C1CCCC2=C1C1(CCCOC1)N=C(Nc1nc3ccccc3o1)N2 (stereo unspecified),1.73%
7,O=C1CCCC2=C1C1(CCSC1)N=C(Nc1nc3ccccc3o1)N2 (stereo unspecified),9.11%
8,CC1CCC2(C1)N=C(Nc1nc3ccccc3o1)NC1=C2C(=O)CCC1 (stereo unspecified),2.86%
9,O=C1CCCC2=C1C1(CCCC1)N=C(Nc1nc3cc(Cl)ccc3o1)N2,-6.87%
10,Cc1ccc(C2N=C(Nc3nc4ccccc4o3)NC3=C2C(=O)CC(C)(C)C3)cc1 (stereo unspecified),0.33%
11,O=C1CCCC2=C1C1(CCCC1)N=C(Nc1nc3ccccc3o1)N2,-5.8% and 7.13%
12,Cc1ccc2oc(NC3=NC4(CCCC4)C4=C(CCCC4=O)N3)nc2c1,-13.5%
13,O=C1CCCC2=C1C1(CCCCC1)N=C(Nc1nc3ccccc3o1)N2,-4.16%
14,CC1(C)CC(=O)C2=C(C1)NC(Nc1nc3ccccc3o1)=NC2c1cccnc1 (stereo unspecified),-12.6%
15,O=C1CCCC2=C1C1(CCSCC1)N=C(Nc1nc3ccccc3o1)N2,3.32%
16,CCC1CCC2(C1)N=C(Nc1nc3ccccc3o1)NC1=C2C(=O)CCC1 (stereo unspecified),9.72% [middle of 5 runs]
17,CC1(C)N=C(Nc2nc3ccccc3o2)NC2=C1C(=O)CCC2,-7.6%
18,O=C1CCCC2=C1C1(CCCC1)N=C(Nc1nc3cc4ccccc4cc3o1)N2,-24.7%

row,SMILES,max response
1,O=C1CCCC2=C1C1(CCS(=O)(=O)C1)N=C(Nc1nc3ccccc3o1)N2 (stereo unspecified),7.09%
2,O=C1CCC2=C1C1(CCCC1)N=C(Nc1nc3ccccc3o1)N2,-0.733%
3,COc1ccccc1C1N=C(Nc2nc3ccccc3o2)NC2=C1C(=O)CC(C)(C)C2 (stereo unspecified),-7.36%
4,CC1(C)CC(=O)C2=C(C1)NC(Nc1nc3ccccc3o1)=NC2c1ccccc1Cl (stereo unspecified),-4.5%
5,O=C1CCC2=C1C(c1ccccc1Cl)N=C(Nc1nc3ccccc3o1)N2 (stereo unspecified),4.53%
6,O=C1CCCC2=C1C1(CCC1)N=C(Nc1nc3ccccc3o1)N2,-2.94%
7,Cc1ccc2nc(NC3=NC4(CCCC4)C4=C(CCCC4=O)N3)oc2c1,-9.86%
8,Cn1c(NC2=NC3(CCCC3)C3=C(CCCC3=O)N2)nc2ccccc21,-10.7%
9,CC1(C)CC(=O)C2=C(C1)NC(Nc1nc3ccccc3o1)=NC2c1ccccc1 (stereo unspecified),4.41%
10,CC1(C)CC(=O)C2=C(C1)NC(Nc1nc3ccccc3o1)=NC2c1cccc(Cl)c1 (stereo unspecified),-8.98%
11,Cc1nc(Nc2nc3ccccc3o2)nc2c1C(=O)CC(C)(C)C2,-9.62%
12,COc1ccc(C2N=C(Nc3nc4ccccc4o3)NC3=C2C(=O)CC(C)(C)C3)cc1 (stereo unspecified),-4.13%
13,O=C1CCCC2=C1C(c1ccccc1Cl)N=C(Nc1nc3ccccc3o1)N2 (stereo unspecified),1.07%
14,O=C1CCCC2=C1C1(CCCC1)N=C(Nc1nc3cc(Br)ccc3o1)N2,-13.4%
15,O=C1CCCC2=C1[C@@]1(CCC(c3ccccc3)C1)N=C(Nc1nc3ccccc3o1)N2 (stereo partly specified),-22.7%
16,COc1cccc(C2N=C(Nc3nc4ccccc4o3)NC3=C2C(=O)CC(C)(C)C3)c1 (stereo unspecified),-7.9%
17,O=C1CCCC2=C1C(c1ccc(Cl)cc1)N=C(Nc1nc3ccccc3o1)N2 (stereo unspecified),2.22%
18,O=C1CCCC2=C1C1(CCOCC1)N=C(Nc1nc3ccccc3o1)N2,-7.41%
